PubChem BioAssay
The source made the active and inactive calls.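 How the source made its calls, unless noted: active means inhibition of the reporter signal at or above 50%; inactive means inhibition below 50%.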

Experiments:
[1] = inhibitors of TNFa-induced NFkB p65 translocation, primary screen, imaging, HUVEC, MLSMR starter and 10KST1 sets (AID 438;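 active means inhibition above 20% together with a positive visual image hit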;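 further: compound added about 3h40 before a 20 min TNFalpha stimulation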;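 on inhibition: signal is the nuclear over cytoplasmic p65 intensity ratio per well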); conditions: HUVEC TNFa-induced p65 nuclear translocation; cell count: measured here: nuclei count (cytotoxicity indicator), at 2.08 µM; inhibition: at 2 µM, stronger effect = higher value, 0% TNFa-plus-vehicle, 100% no-TNFa wells
[2] = reduction of polyQ htt aggregates in cells – imaging, exon1htt(103Q)mCFP cells, high-content imaging, primary screen (AID 483;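 active means visual image review flags a hit and inhibition of aggregation exceeds 20%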;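 further: compound exposure lasted 3 days before fixation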;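 on nuclei count: percent of the per-plate median nuclei count of sample wells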); conditions: exon1htt(103Q)mCFP cell line, aggregate imaging, at 2 µM; inhibition of aggregation: stronger effect = higher value; nuclei count: measured here: cell count, toxicity
[3] = endothelial E-selectin expression blockers – imaging, HUVEC, immunofluorescence, MLSMR starter and 10KST1 sets, primary screen (AID 487;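 active means visually confirmed hit in the image check and inhibition above 20%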;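 on inhibition: signal is fraction of cell area covered by stained E-selectin grains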;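 on nuclei count: 100% = median nuclei count of all wells on the same plate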); conditions: HUVEC TNFalpha-induced E-selectin immunofluorescence imaging, at 2 µM; inhibition: stronger effect = higher value; nuclei count: measured here: cell number, toxicity
[4] = biological target: Voltage-gated potassium channel subunit beta-2 (Rattus norvegicus) (UniProt P62483); assay: inhibitors of rat Kvbeta2 reductase activity – biochemical, NADPH fluorescence, primary screen (AID 622;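 active means fluorescence slope higher than the sample average by over 3 SD, cut at about -0.22 in these data, passing the limit was not always enough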;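 further: slope of raw intensity against log time taken from 70 to 1610 s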); conditions: recombinant KvBeta, 4-cyanobenzaldehyde reduction, at 10 µM, stronger effect = higher value
[5] = biological target: Voltage-gated potassium channel subunit beta-2 (Rattus norvegicus) (UniProt P62483); assay: enhancers of rat Kvbeta2 NADPH turnover – biochemical, NADPH fluorescence, primary screen (AID 623;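 active means NADPH fluorescence slope more negative than the mean of all samples by about 3 SD, 99.7% confidence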;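 further: fluorescence intensity change per second fitted from 20 to 320 s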); conditions: Recombinant KvBeta, NADPH fluorescence decrease slope, 10 min; at 10 µM; stronger effect = lower value
[6] = biological target: Alpha-2C adrenergic receptor (Homo sapiens) (UniProt P18825); assay: compounds altering alpha2C-coupled GIRK flux – cell-based, HEK293 alpha2C/GIRK1/2, thallium flux, primary screen (AID 624;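 active means fluorescence slope after compound addition differing from the mean of all screened samples at 99.7% confidence, in either direction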;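 further: slope of fluorescence ratio to pre-addition baseline per second over 15 to 24 s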); conditions: thallium flux BTC fluorescence, at 10 µM, actives lie on both sides
[7] = blockers of RIG-like receptor reporter activation – cell-based, Sendai virus stimulus, luciferase, 10K MLSCN set, TLR/RLR signaling modifier project, primary screen (AID 602276;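 active means inhibition at or above 50% at 10 µM; inactive means inhibition below 50%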;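 further: firefly luciferase from ISG56 promoter only with Renilla not read in this screen; 0% = Sendai virus plus DMSO and 100% = medium plus DMSO without virus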); conditions: HEK293 RL24 IRF3 luciferase reporter, at 10 µM, stronger effect = higher value
[8] = TLR3 IRF3 reporter activation blockers – cell-based, poly I:C stimulus, luciferase, 10K MLSCN set, primary screen (AID 602277); conditions: HEK293-TLR3 RL24 IRF3 luciferase reporter, at 10 µM, stronger effect = higher value

Alpha-2C adrenergic receptor (Homo sapiens), sequence (P18825 whole entry, looked up): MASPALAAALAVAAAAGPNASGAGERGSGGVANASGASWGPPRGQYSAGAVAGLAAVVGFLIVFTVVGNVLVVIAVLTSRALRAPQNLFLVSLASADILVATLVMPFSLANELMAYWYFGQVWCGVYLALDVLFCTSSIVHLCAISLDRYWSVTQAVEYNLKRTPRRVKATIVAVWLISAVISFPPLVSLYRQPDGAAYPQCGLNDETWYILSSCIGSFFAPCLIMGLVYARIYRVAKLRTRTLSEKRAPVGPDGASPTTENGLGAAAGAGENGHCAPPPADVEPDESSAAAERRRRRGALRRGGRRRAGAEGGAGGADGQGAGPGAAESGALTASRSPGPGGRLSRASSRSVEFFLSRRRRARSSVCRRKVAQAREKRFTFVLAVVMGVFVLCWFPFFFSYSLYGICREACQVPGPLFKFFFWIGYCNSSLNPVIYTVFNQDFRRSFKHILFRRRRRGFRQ
Voltage-gated potassium channel subunit beta-2 (Rattus norvegicus), sequence (P62483 whole entry, looked up): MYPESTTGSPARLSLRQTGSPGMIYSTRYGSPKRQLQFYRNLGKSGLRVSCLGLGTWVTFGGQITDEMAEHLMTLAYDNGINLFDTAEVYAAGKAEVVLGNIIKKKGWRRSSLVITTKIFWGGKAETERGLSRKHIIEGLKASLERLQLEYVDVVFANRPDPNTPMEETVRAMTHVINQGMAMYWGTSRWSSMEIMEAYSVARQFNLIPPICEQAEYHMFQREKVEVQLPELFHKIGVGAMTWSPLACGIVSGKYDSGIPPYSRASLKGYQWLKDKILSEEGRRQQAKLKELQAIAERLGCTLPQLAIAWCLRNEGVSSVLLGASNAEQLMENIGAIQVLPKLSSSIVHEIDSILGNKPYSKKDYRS

SMILES	cell count [1]	inhibition [1]	inhibition of aggregation [2]	nuclei count [2]	inhibition [3]	nuclei count [3]	fluorescence slope [4]	NADPH fluorescence slope [5]	slope [6]	inhibition [7]	inhibition [8]
CS(=O)(=O)N(CC(=O)N1CCc2ccccc2C1)c1ccc2c(c1)OCO2	262	1.6% (inactive)	17% (inactive)	97.2%	14.1% (inactive)	77.8%	-0.481 (inactive)	-5.5e-05 (inactive)	0.00584 (inactive)	11% (inactive)	23.8% (inactive)
CC1(C)C(c2ccccc2)=NC(c2ccccc2)N1O (stereo not drawn)	422	-2.8% (inactive)	1.2% (inactive)	107%	-22.6% (inactive)	113%	-0.428 (inactive)	-3e-05 (inactive)	0.0012 (inactive)	5.11% (inactive)	35.3% (inactive)
Cc1ccc(C)c(N(CC(=O)NCc2ccco2)C(=O)CCC(=O)Nc2ccccn2)c1	423	5.1% (inactive)	-7.8% (inactive)	114%	-41% (inactive)	105%	-0.608 (inactive)	-1.8e-05 (inactive)	0.00608 (inactive)	15.1% (inactive)	30.2% (inactive)
Nc1ncnc2nc(Sc3ccc(Cl)cc3)[nH]c12	645	-8.5% (inactive)	-5.4% (inactive)	108%	-12.5% (inactive)	108%	-0.555 (inactive)	-6.5e-06 (inactive)	0.00627 (inactive)	10.1% (inactive)	12.5% (inactive)
COc1ccc(CC(NC(C)=O)C(=O)N2CCN(C(=O)N(C(C)C)C(C)C)CC2)cc1 (stereo not drawn)	309	-4% (inactive)	-9.5% (inactive)	91.9%	-29.4% (inactive)	100%	-0.397 (inactive)	-6.6e-05 (inactive)	0.00701 (inactive)	4.31% (inactive)	3.57% (inactive)
CC(C)(C)C1CCc2[nH]nc(C(=O)O)c2C1 (stereo not drawn)	814	-2.8% (inactive)	0% (inactive)	104%	2% (inactive)	121%	-0.607 (inactive)	1.9e-05 (inactive)	0.00808 (inactive)	12.4% (inactive)	16% (inactive)
Cc1ccc(C2=Nc3ccccc3NC(C)(c3ccc(C)o3)C2)o1 (stereo not drawn)	696	1.6% (inactive)	-18.4% (inactive)	100%	-39.9% (inactive)	100%	-0.54 (inactive)	1.2e-05 (inactive)	0.00401 (inactive)	-47.1% (inactive)	-67.9% (inactive)
CCCC1c2ccc(C)n2CCN1C(=O)Nc1ccccc1Cl (stereo not drawn)	243	2.3% (inactive)	-6.4% (inactive)	100%	-1% (inactive)	94.7%	-0.564 (inactive)	2.7e-05 (inactive)	0.0054 (inactive)	-53.4% (inactive)	-190% (inactive)
CCCC(=O)Nc1ccc2oc(-c3cccnc3)nc2c1	330	-1.1% (inactive)	18.2% (inactive)	82.7%	-1.9% (inactive)	62.2%	-0.332 (inactive)	-1.1e-05 (inactive)	0.00331 (inactive)	-23.4% (inactive)	-96.1% (inactive)
O=C(CSc1nnc(-c2ccncc2)n1-c1ccc(F)cc1)NC(=O)NCc1ccco1	537	-13.7% (inactive)	-9.8% (inactive)	100%	-65.7% (inactive)	149%	-0.46 (inactive)	-0.000317 (inactive)	0.00513 (inactive)	10.1% (inactive)	15.2% (inactive)
Nc1ncnc(Nc2ccccc2C(F)(F)F)n1	382	-3.3% (inactive)	-11.5% (inactive)	100%	-8% (inactive)	107%	-0.487 (inactive)	4.7e-05 (inactive)	0.00593 (inactive)	-28.4% (inactive)	-11.7% (inactive)
CC1CCN(Cc2nc3c(c(=O)n(C)c(=O)n3C)n2Cc2cccc3ccccc23)CC1	703	-22.3% (inactive)	12.7% (inactive)	105%	-26.6% (inactive)	131%	-0.427 (inactive)	-2.4e-05 (inactive)	0.00536 (inactive)	13.1% (inactive)	41.7% (inactive)
COc1ccc(Cc2nc(-c3ccc(NC(=O)c4cccnc4)cc3)no2)cc1	609	9.6% (inactive)	23.4% (inactive)	121%	-45.6% (inactive)	96.3%	-0.6 (inactive)	-5e-05 (inactive)	0.0059 (inactive)	-8.06% (inactive)	-67.3% (inactive)
c1ccc(CCNc2ccc3nncn3n2)cc1	593	5.8% (inactive)	-3.1% (inactive)	106%	-9.2% (inactive)	121%	-0.501 (inactive)	-2.4e-05 (inactive)	0.00573 (inactive)	6.01% (inactive)	12.8% (inactive)
Cc1cc(C)c2c(n1)nn1c(N3CCN(c4cccc(Cl)c4)CC3)cc(C)nc21	458	-7.1% (inactive)	3.7% (inactive)	97.9%	-60.1% (inactive)	130%	-0.303 (inactive)	1.1e-05 (inactive)	0.00567 (inactive)	9.81% (inactive)	21.4% (inactive)
COc1ccc(C(=O)N2CCN(c3nc4cc(C)ccc4cc3C#N)CC2)c(OC)c1	383	7.6% (inactive)	-9.9% (inactive)	102%	-49.6% (inactive)	115%	-0.595 (inactive)	-2.2e-05 (inactive)	0.00559 (inactive)	14.5% (inactive)	22% (inactive)
CC(C)Cn1c(N)c(C(=O)NCc2cccs2)c2nc3ccccc3nc21	250	-2.4% (inactive)	-3.1% (inactive)	68.4%	-1.8% (inactive)	97.2%	-0.474 (inactive)	7.5e-06 (inactive)	0.00389 (inactive)	14.5% (inactive)	-0.686% (inactive)
COc1ccc(OC)c(NC(=O)c2nnn(Cc3ccc(Br)cc3F)c2N)c1	777	0.6% (inactive)	20.9% (inactive)	99.3%	-25.4% (inactive)	116%	-0.525 (inactive)	-1.8e-05 (inactive)	0.00503 (inactive)	1.6% (inactive)	5.74% (inactive)
CC(=O)NS(=O)(=O)c1ccc(NC(=O)c2ccccc2F)cc1	515	-3.9% (inactive)	23.5% (inactive)	90.4%	31.9% (inactive)	90.8%	-0.383 (inactive)	-3.8e-05 (inactive)	0.00586 (inactive)	6.18% (inactive)	8.62% (inactive)
COc1ccc(Cl)cc1Nc1nc(NCCO)nc(N2CCCC2)n1	390	-4.3% (inactive)	5.8% (inactive)	95.9%	-6% (inactive)	112%	-0.595 (inactive)	-2.1e-05 (inactive)	0.00689 (inactive)	11.5% (inactive)	16.2% (inactive)
Cn1c(C(=O)NCC2CCCO2)cc2c(=O)n(C)c3ccccc3c21 (stereo not drawn)	658	-5.5% (inactive)	-1.8% (inactive)	115%	-71.5% (inactive)	107%	-0.583 (inactive)	-3.1e-05 (inactive)	0.00806 (inactive)	7.53% (inactive)	19% (inactive)
CS(=O)(=O)N1CCc2cc(S(=O)(=O)Nc3ccc4oc5c(c4c3)CCCC5)ccc21	484	7.3% (inactive)	-8.4% (inactive)	104%	-40% (inactive)	121%	-0.531 (inactive)	1.3e-05 (inactive)	0.00786 (inactive)	11.9% (inactive)	3.23% (inactive)
CCCCC(=O)Nc1ccc(NC(=O)C2CC2)nc1	558	19.2% (inactive)	16% (inactive)	67.6%	22.7% (inactive)	94.2%	-0.474 (inactive)	-6e-05 (inactive)	0.00505 (inactive)	3.06% (inactive)	-2.76% (inactive)
CC1CCN(CCn2c(=S)[nH]c3ncccc3c2=O)CC1	508	7.1% (inactive)	-13.9% (inactive)	115%	-9.3% (inactive)	105%	-0.411 (inactive)	-3.5e-05 (inactive)	0.00346 (inactive)	10.2% (inactive)	26.9% (inactive)
Cc1cc(NC(=O)CCCN2C(=O)c3cccnc3C2=O)no1	429	5.6% (inactive)	17.7% (inactive)	100%	-64.2% (inactive)	79.6%	-0.459 (inactive)	1.6e-05 (inactive)	0.00763 (inactive)	-4.41% (inactive)	13.4% (inactive)
O=C(C(c1ccccc1)c1ccccc1)N1CCN(Cc2ccccn2)CC1	357	-7.5% (inactive)	3.4% (inactive)	98.4%	-11.4% (inactive)	107%	-0.369 (inactive)	-1.3e-05 (inactive)	0.00484 (inactive)	5.9% (inactive)	18.2% (inactive)
O=C(NC1CCCCC1)n1c(=O)oc2ccc(Cl)cc21	666	13.9% (inactive)	-4.2% (inactive)	103%	23.4% (inactive)	107%	-0.622 (inactive)	-3.6e-05 (inactive)	0.00609 (inactive)	-1.88% (inactive)	-13.8% (inactive)
O=C(CCCCCN1C(=O)CCC1=O)NCc1ccccc1	581	-15.5% (inactive)	-2% (inactive)	106%	-64.5% (inactive)	105%	-0.605 (inactive)	-4.8e-05 (inactive)	0.00553 (inactive)	12.6% (inactive)	24.6% (inactive)
